The list is not random: actives were taken first. Their share in the collection is about 7.5%.
ELG1 genotox = genotoxicity induction in ELG1-luciferase HEK293T cells | Potency, µM (top dose mostly 46 µM), actives largely listed as activators | HEK293T ELG1-luciferase reporter, luminescence, 16 h | AID 504466 | 330,000 tested, 1.3% active; note: nearly all actives have a fitted effect of over 60% in size
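HEK293T cells expressing luciferase-tagged ELG1 were treated with compound or DMSO for 16 hr at 37°C. Luciferase activity was then read after 30 min with ONE-Glo at room temperature; rising signal flags genetic stress.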
SMN2 splice enh = enhancers of SMN2 splice variant expression. HEK293 SMN2-luciferase splicing reporter, luminescence, 30-36 h. Potency, µM (top dose mostly 46.1 µM), usual class: activators. 210,000 tested, 2.8% active. AID 1458; note: nearly all actives have a fitted effect of over 55% in size
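qHTS luciferase splicing reporter: luminescence rises when SMN2 exon 7 is included in transfected HEK293 cells. Compound exposure lasted 30-36 h at 37C, with 4.5 mM final sodium butyrate as control, followed by a ONE-Glo read.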
Rab9 prom act = Rab9 promoter activation; Huh7 Rab9 promoter-luciferase reporter, luminescence, 24 h; Potency, µM (titrated, usually from 9.22 µM), hits mostly activators; 320,000 tested, 2.8% active; AID 485297; note: nearly all actives have a fitted effect of over 60% in size
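Luminescence from Amplite-detected luciferase (10 minutes, ambient) reports Rab9 promoter activation. Before that, stable Rab9-luciferase Huh7 cells (1500/well, reduced-serum OP-MEM I plus 10% FBS) were exposed to compound for 24 hours at 37C.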
FLuc counter = firefly luciferase modulation, counter-screen for miR-21 project; P08659; Potency, µM (top dose mostly 57.5 µM), hits mostly inhibitors; AID 588342; 360,000 tested, 6.9% active; purified FLuc, Km substrates, luminescence inhibition; note: nearly all actives have a fitted effect of over 55% in size
Target sequence (P08659 whole entry, looked up): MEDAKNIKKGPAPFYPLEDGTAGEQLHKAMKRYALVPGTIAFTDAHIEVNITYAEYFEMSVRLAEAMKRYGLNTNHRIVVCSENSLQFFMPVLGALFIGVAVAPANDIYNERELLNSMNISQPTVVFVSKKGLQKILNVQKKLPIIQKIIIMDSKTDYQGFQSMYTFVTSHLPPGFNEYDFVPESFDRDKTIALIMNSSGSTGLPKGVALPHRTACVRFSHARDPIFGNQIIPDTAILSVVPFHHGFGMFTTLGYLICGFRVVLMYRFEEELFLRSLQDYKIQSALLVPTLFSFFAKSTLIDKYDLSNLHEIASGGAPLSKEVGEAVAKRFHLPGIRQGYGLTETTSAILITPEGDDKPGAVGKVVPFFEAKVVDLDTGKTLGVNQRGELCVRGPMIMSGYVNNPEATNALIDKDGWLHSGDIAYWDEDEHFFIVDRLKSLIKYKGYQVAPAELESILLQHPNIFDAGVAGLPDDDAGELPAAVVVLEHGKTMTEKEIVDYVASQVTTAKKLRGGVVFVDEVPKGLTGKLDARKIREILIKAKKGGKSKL
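Biochemical qHTS of compounds, final roughly 60 µM downward over six points, against 10 nM purified firefly luciferase using Km concentrations of substrates (10 uM D-luciferin, 10 uM ATP) in Tris acetate pH 7.5 buffer; luminescence output.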
NPC1 promoter act = activates the NPC1 promoter. AID 485313. 320,000 tested, 2.4% active. Potency, µM (series often up to 9.22 µM), usual class: activators. Huh7 NPC1 promoter luciferase reporter, 24 h; note: nearly all actives have a fitted effect of over 60% in size
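Compounds in DMSO were transferred onto Huh7 NPC1-luciferase reporter cells pre-incubated 2 h; after 24 h at 37 °C, Amplite reagent was dispensed and luminescence recorded 10 min later.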
Hits are given with their value; – = inactive; ? = inconclusive; · = no result given; [ ] = another dose, or the depositor's remark. Calls come from the whole dose curve; as a rule, active = well fitted curve in the direction sought with a large enough effect; inconclusive = small, poorly fitted or top-dose-only effect, or another doubt; inactive = no such curve, though single readings can be large; an effect the other way counts as inactive or inconclusive.

SMILES	ELG1 genotox	SMN2 splice enh	Rab9 prom act	FLuc counter	NPC1 promoter act
O=C1c2ccccc2NC(c2ccccc2O)N1c1ccc(F)cc1 (stereo not drawn)	?	·	3.98µM	–	3.98µM
Clc1ccc(-c2nn3c(-c4ccccc4)nnc3s2)cc1	–	–	–	–	–
O=c1cc(-c2ccc(O)cc2)oc2c1ccc1ccccc12	?	·	–	–	–
COc1ccccc1-c1ccc(/C=C2/C=C(C)OC2=O)o1	–	–	–	?	–
Cn1c(SCc2ccc(F)cc2)nnc1-c1ccccn1	?	?	2.24µM	?	4.47µM
COc1ccc(CSc2nc3ncccc3[nH]2)cc1	·	·	·	19µM	·
O=C(N/N=C/c1ccc(OC(F)F)cc1)c1ccc(CSc2nc3ccccc3[nH]2)cc1	–	–[1.84 µM]	–	17µM	–
CC(=O)Nc1ccc(NC(=O)c2ccc(-n3c(C)ccc3C)cc2)cc1	?	·	–	21µM	–
COC(=O)c1sccc1NC(=O)c1ccccc1	–	–	–	–	–
COC(=O)CCC(=O)N1CCC(CCC(=O)NCc2ccc(F)cc2)CC1	–	·	–	–	–
NC(=O)CSc1nnc(NC(=O)c2ccc(S(=O)(=O)N3CCOCC3)cc2)s1	–	·	–	?	–
CCOC(=O)c1ccc(NCCc2ccc(OC)c(OC)c2)c(N)c1	–	·	–	–	–
COc1cc(/C=C2\SC(=S)N(Nc3ncc(C(F)(F)F)cc3Cl)C2=O)ccc1O	–	–	–	8.49µM	–
CCN1CCN(CCCN(Cc2cccs2)C(=S)Nc2ccccc2C)CC1	–	–	–	–	–
Brc1ccc(Sc2cnc3ccccc3n2)cc1	·	–	·	?	·
O=C(Nc1ccc(NC(=O)c2ccc(Cl)cc2Cl)cc1)c1cccs1	–	·	–	–	–
CCOc1ccc(CN(C(=O)c2ccccn2)c2ccc(OC)c(Cl)c2)cc1	–	·	–	?	–
CC(C)c1ccc(OCc2ccc(C(=O)O)o2)cc1	?	·	?	0.43µM	?
Cc1cc(C(=O)CSc2nnc(-c3ccncc3)n2-c2ccccc2)c(C)n1C	–	–	–	–	–
O=C(COC(=O)c1ccco1)Nc1ccc2c(c1)OCCO2	–	–	–	2.39µM	–
O=C(CCN1C(=O)c2ccccc2C1=O)Nc1ccc(-c2cn3ccsc3n2)cc1	?	?	2.2µM	2.7µM	?
Cc1ccc(NC(=S)NC(=O)c2ccc(Br)o2)c(C)c1	?	8.9µM	2.8µM	9.5µM	?
CC(=O)O[C@H]1C(=O)[C@@]2(C)C([C@H](OC(=O)c3ccccc3)[C@]3(O)C[C@H](OC(=O)[C@H](O)[C@@H](NC(=O)c4ccccc4)c4ccccc4)C(C)=C1C3(C)C)[C@]1(OC(C)=O)CO[C@@H]1C[C@@H]2O (stereo partly drawn)	·	–	–	·	–
CCOc1ccc(C2/C(=C(/O)c3ccc4c(c3)CC(C)O4)C(=O)C(=O)N2CCCn2ccnc2)cc1OCC (stereo not drawn)	–	·	–	–	–
Cc1ccc(NC(=O)c2ccc3snnc3c2)cc1C	?	20µM	?	15µM	?
SMILES	ELG1 genotox	SMN2 splice enh	Rab9 prom act	FLuc counter	NPC1 promoter act
COc1ccc(NC(=O)c2sc3nc(C)cc(C)c3c2N)cc1	?	·	1.3µM	3.8µM	1.6µM
Oc1c(CNc2ccccc2)cc(COCc2ccccc2)c2cccnc12	–	·	–	–	–
O=C(Nc1ccc(Cl)cc1[N+](=O)[O-])c1ccc2c(c1)OCCO2	4.1µM	·	0.45µM	?	0.56µM
CCc1ccc(-c2nnn(CCC#N)n2)cc1	–	–	–	–	–
Brc1cc2c(cc1/C=N/Nc1nc3ccccc3s1)OCO2	18µM	?	?	–	?
O=C(Nc1nnc(-c2ccc(Cl)cc2)o1)C1CCCCC1	–	·	–	–	–
NC1(C(=O)O)CCc2cc(C(=O)O)ccc21 (stereo not drawn)	·	–	–	·	–
COc1cc(OC)cc(C(=O)NCC(=O)OCC(=O)c2cc(C)n(Cc3ccco3)c2C)c1	–	–	–	27µM	–
COc1cc(NC(=O)n2ncc3cc(Cl)ccc32)cc(OC)c1	?	·	?	12µM	–
CN(C)c1ccc(/C=C2\SC(=S)N(Nc3ncc(C(F)(F)F)cc3Cl)C2=O)cc1	–	–	–	9.53µM	–
O=C(CSc1nnc(-c2ccccn2)o1)Nc1ccccc1F	?	·	0.79µM	–	0.45µM
Cc1ccc(CSc2nc3ccncc3n2Cc2nc(-c3ccccc3C)oc2C)cc1	·	?	·	4.8µM	·
Cc1ccc2nc(-c3ccc(C)o3)c(Nc3ccc4c(c3)OCCO4)n2c1	·	8.9µM	·	21µM	·
COc1ccc2nc(SCC(C)=O)c(C#N)cc2c1	2.1µM	2µM	1µM	1.1µM	?
COC(=O)c1ccc(CSc2nc3ccccc3[nH]2)o1	–	–	?	?	–
CCc1ccc(NC(=O)c2cc(-c3ccc(OC)cc3)on2)cc1	–	–	–	–	–
COc1ccc2[nH]c3c(NCc4ccco4)ncnc3c2c1	–	–	3.98µM	9.53µM	?
O=c1c2ccccc2nnn1CSc1ccc2ccccc2n1	–	–[1.84 µM]	–	–	–
O=C(c1coc2ccc(O)cc12)C1CC1	–	–	–	–	–
CCc1ccc(NC(=O)c2cc(C)no2)cc1	?	·	?	12µM	?
O=C(Nc1ccccc1)N1CCc2ccccc21	9.2µM	14.1µM	1µM	21.3µM	1.58µM
COc1ccc(OC)c(NC(=O)C2CC(=O)N(Cc3ccco3)C2)c1 (stereo not drawn)	–	·	–	–	–
O=C(O)c1nnsc1COCc1ccccc1	·	–[9.22 µM]	·	·	·
COc1ccc(N/N=C(C)/C(=N/O)C(=O)Nc2ccccc2)cc1	?	–	–	?	–
CCS(=O)(=O)c1ccc2oc(Nc3cccc(OC)c3)nc2c1	–	–	?	16.9µM	–
SMILES	ELG1 genotox	SMN2 splice enh	Rab9 prom act	FLuc counter	NPC1 promoter act
CCOc1ccc(N2CC(c3nc4ccccc4n3CCCOc3ccc(OC)cc3)CC2=O)cc1 (stereo not drawn)	·	–	·	23.9µM	·
CC(/C=C1\SC(=O)N(CCCC(=O)O)C1=O)=C\c1ccccc1	–	–	–[0.369 µM]	5.4µM	–
COc1ccc(-[n+]2c(C)cc(/C=C3\Sc4ccccc4N3C)cc2C)cc1	–	–	–	19µM	–
Cc1cc(Br)ccc1NC(=O)CNC(=O)CN(C)C1CCS(=O)(=O)C1 (stereo not drawn)	–	·	–	–	–
O=C(COC(=O)c1cnccn1)c1ccccc1	–	–	–	?	–
Cc1ccc(Nc2nnc(SC/C(O)=C(\C#N)c3nc4ccccc4[nH]3)s2)c(C)c1	–	–	–	?	–
Clc1ccc(OCCCc2nc(-c3cccnc3)no2)c(Cl)c1	–	·	–	–	–
COc1ccc2nc(NC(=O)CSc3ccccc3)sc2c1	?	–	–	17µM	–
CC(=O)c1ccc(NC(=O)c2cc(Cl)sc2Cl)cc1	?	13µM	2.2µM	15µM	2.8µM
Nc1ccc2c(c1)C(=O)N(CC1CCCO1)C2=O (stereo not drawn)	–	–	–	–	–
Cc1c(NC(=S)NC(=O)c2sc3ccccc3c2Cl)cccc1C(=O)O	?	3.98µM	?	0.757µM	?
COc1cc(/C=N/NC(=O)c2ccccc2O)ccc1OC(=O)CC1SC(=O)NC1=O (stereo not drawn)	–	·	–	17µM	–
COc1ccc(NC(=O)CSCC(=O)N2CCN(C(=O)c3ccco3)CC2)cc1	–	·	–	–	–

Screening results: PubChem BioAssay, National Center for Advancing Translational Sciences (NCATS)
